Bioassay records (PubChem BioAssay)
MEX-5 binding = MEX-5 zinc finger RNA-binding disruptors – biochemical, C. elegans, fluorescence polarization, MLPCN library, primary screen. Zinc finger protein mex-5 (Caenorhabditis elegans), Q9XUB2. MEX-5/FITC-TCR2 RNA binding; stronger effect = lower value. activity score (negative = inhibition of binding), % at 10 µM. 300,000 tested, 0.38% active. AID 1832, 2009;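 active means inhibition past about -25% in most replicates, and total fluorescence under double the plate's negative control median, limit read from the data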
Keap1 Nrf2 FP = Keap1-Nrf2 protein-protein interaction inhibitors, primary screen, biochemical, fluorescence polarization, single point; Kelch-like ECH-associated protein 1 (Homo sapiens), Q14145; Keap1 Kelch-Nrf2 peptide fluorescence polarization, 1536-well; inhibition, % at 9.4 µM; 340,000 tested, 0.15% active; in the data active means inhibition above about 12%;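 further: human Keap1 Kelch domain with fluorescein labeled Nrf2 9mer peptide probe; higher means more block of Keap1 binding to Nrf2 peptide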
BCLXL inh = inhibitors of human Bcl-xL, primary screen, biochemical, fluorescence polarization, HTS. Bcl-2-like protein 1 (Homo sapiens), Q07817. GST-Bcl-xL / FITC-Bim BH3 peptide fluorescence polarization. inhibition, % at 10.9 µM. 320,000 tested, 0.7% active;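 active means inhibition above the mean of all tested compounds plus 3 SD, cutoff set per campaign, cut at about 30% in these data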;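 further: inhibitors lower millipolarization by displacing the labeled peptide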
Target sequence (Q07817 whole entry, looked up): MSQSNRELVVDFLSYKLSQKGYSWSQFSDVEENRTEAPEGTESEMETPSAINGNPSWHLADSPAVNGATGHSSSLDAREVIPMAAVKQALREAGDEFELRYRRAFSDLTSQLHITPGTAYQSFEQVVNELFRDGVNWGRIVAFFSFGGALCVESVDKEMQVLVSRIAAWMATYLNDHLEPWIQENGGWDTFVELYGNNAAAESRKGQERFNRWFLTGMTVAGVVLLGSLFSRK
GLD-1 TGE inh = GLD-1/TGE RNA complex disruptors, primary screen, biochemical, fluorescence polarization; inhibition, % at 5.96 µM; Female germline-specific tumor suppressor gld-1 (Caenorhabditis elegans), Q17339; 320,000 tested, 0.44% active; purified GLD-1 + fluorescein TGE RNA;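 active means percent inhibition above a per-plate cutoff, the plate mean of test compounds plus 3 SD, cut at about 30% in these data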
Target sequence (Q17339 whole entry, looked up): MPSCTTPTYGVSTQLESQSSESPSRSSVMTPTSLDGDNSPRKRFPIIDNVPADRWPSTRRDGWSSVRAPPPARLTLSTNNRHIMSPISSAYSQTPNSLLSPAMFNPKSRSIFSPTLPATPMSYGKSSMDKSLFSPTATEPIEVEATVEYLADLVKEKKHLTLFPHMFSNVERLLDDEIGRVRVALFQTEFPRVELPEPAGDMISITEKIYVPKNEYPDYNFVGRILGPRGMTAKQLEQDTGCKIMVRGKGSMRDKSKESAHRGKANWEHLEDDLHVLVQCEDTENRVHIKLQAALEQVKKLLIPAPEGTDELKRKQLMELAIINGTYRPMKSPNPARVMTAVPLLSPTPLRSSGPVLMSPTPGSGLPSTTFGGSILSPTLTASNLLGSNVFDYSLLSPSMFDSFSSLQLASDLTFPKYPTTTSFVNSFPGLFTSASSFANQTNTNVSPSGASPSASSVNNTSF
LANA DNA inh = inhibitors of KSHV C-LANA binding to DNA, primary screen, biochemical, fluorescence polarization, FAM-LBS DNA, MBP-C-LANA, single point. Kaposi's sarcoma herpesvirus LANA C-terminal domain (residues 932-1162) DNA binding. inhibition, % at 9 µM. 340,000 tested, 0.078% active. AID 504423, 2011;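 active means highest replicate inhibition at or above 60% at 9 µM, even if other replicates fall short; inactive means all replicates below 60% inhibition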
eLon inh = inhibitors of E. coli Lon protease, primary screen, biochemical, fluorescence polarization; P0A9M0; purified E. coli Lon protease; inhibition, % at 7.94 µM; 360,000 tested, 0.42% active; in the data active means inhibition above about 13%, passing the limit was not always enough
Of the large screens only hits and unclear results are named; the others gave an inactive call. An excerpt weighted towards active compounds, which were near 1.2% of everything screened.

NC1=NC(=O)C2(COC(c3cccnc3)OC2)S1 (stereo not given)	BCLXL inh 86
Nc1nc(C2CC(=O)OC23CCCCC3)cs1 (stereo not given)	none
CCOc1ccc(S(=O)(=O)c2c[nH]c3ccc(C)cc3c2=O)cc1	BCLXL inh 41
c1ccc(-c2nc(-c3ccco3)n3ccccc23)cc1	BCLXL inh 65
COC(=O)c1cc2c(cc1NC(=O)CSCCc1ccccn1)OCO2	BCLXL inh 31
COc1cccc(S(=O)(=O)N(C)C[C@H]2OCc3cnnn3CCCC(=O)N([C@H](C)CO)C[C@H]2C)c1	none (no result: MEX-5 binding, Keap1 Nrf2 FP, BCLXL inh, GLD-1 TGE inh, LANA DNA inh)
CN(Cc1ccc(OC(F)F)cc1)C(=O)c1ccc2nccnc2c1	none
NC(=O)[C@@H]1CCCN1Cc1c(C(=O)N2CCc3ccccc3C2)nc2ccc(Cl)cn12	MEX-5 binding -32, BCLXL inh 41, GLD-1 TGE inh 36
CCC(=O)Nc1nc2n(n1)C(c1ccc(OC)cc1)C=C(c1ccccc1)N2 (stereo not given)	BCLXL inh 59.9, GLD-1 TGE inh 51.2 (no result: Keap1 Nrf2 FP, LANA DNA inh, eLon inh)
COc1cc(C(=O)OCC(=O)N2CCCCCC2)c([N+](=O)[O-])cc1OC	none (no result: MEX-5 binding, BCLXL inh)
Cn1c2c(c(=O)n(C)c1=O)C(C(F)(F)F)(C(F)(F)F)N=C(c1ccccc1Cl)N2	none (no result: MEX-5 binding)
CC(=O)Oc1ccc(C(=O)[C@H]2[C@H]3C(=O)N(c4ccc(C)cc4)C(=O)[C@H]3[C@@H]3C=CC=NN32)cc1	GLD-1 TGE inh 38
CC1CCN(c2ccc3c(c2)S(=O)(=O)c2cccc(C(=O)NC4CCCCC4)c2C3=O)CC1	none (no result: MEX-5 binding)
COc1ccc(-c2csc(NC(=O)CSc3nc(C)cs3)n2)cc1	none
O=C1C(Nc2cccc(O)c2)=C(N2CCCCC2)C(=O)c2ccccc21	BCLXL inh 57, GLD-1 TGE inh 71
O=C(/C=C/c1ccc(N2CCC(c3ccccc3)=N2)cc1)c1ccccc1	BCLXL inh 34 (no result: Keap1 Nrf2 FP, LANA DNA inh, eLon inh)
N#Cc1c2ccccc2nc2ccccc12	BCLXL inh 37
Cc1cccc(Nc2nc(N)c([N+](=O)[O-])c(NCc3ccccc3)n2)c1	Keap1 Nrf2 FP active (no result: LANA DNA inh)
Cc1ccccc1-n1ncc(C(C)NS(=O)(=O)c2sccc2C)c1C (stereo not given)	none
Cc1cc2nc3ccc(=[N+](C)C)cc-3sc2cc1N	MEX-5 binding -48 (no result: BCLXL inh, GLD-1 TGE inh)
COC(=O)c1c(NC2=NS(=O)(=O)c3ccccc32)sc2c1CCC(C(C)(C)C)C2 (stereo not given)	none (no result: MEX-5 binding, BCLXL inh, GLD-1 TGE inh)
O=S(=O)(O)c1cc(Cl)cc(N=Nc2ccc(O)cc2O)c1O	LANA DNA inh 84 (no result: MEX-5 binding, BCLXL inh, GLD-1 TGE inh)
CCn1cc(/C=C(\NC(=O)c2ccccc2Cl)C(=O)NCCN2CCOCC2)c2ccccc21	none
COc1cc(/C=C(\CC(=O)O)c2nc3ccccc3s2)cc(OC)c1O	none
COC1(OC)N=C(N)C2(C#N)C(c3ccc(F)cc3)C12C#N (stereo not given)	none
CC(C)OC(=O)c1c(N)n(CCCN2CCOCC2)c2nc3ccccc3nc12	none
CC(=O)N1CCc2c(sc(NC(=O)C3CCCCC3)c2C(N)=O)C1	MEX-5 binding -27, GLD-1 TGE inh 57
Cc1ccc(S(=O)(=O)[N-]c2nc3ccccc3nc2-n2cc[n+](Cc3ccccc3)c2)cc1	none
O=C1c2cccc3cccc(c23)C(=O)N1CCO	none (no result: MEX-5 binding, Keap1 Nrf2 FP, BCLXL inh, GLD-1 TGE inh, LANA DNA inh)
COc1cccc(CN(C)C(=O)c2ccc3nccnc3c2)c1	BCLXL inh 41
COC(=O)c1ccc(C2Nc3ccc(/C(C)=N/NC(=O)C(OC)c4ccccc4)cc3C3C=CCC32)cc1 (stereo not given)	BCLXL inh 34
Cc1cc(C)n2nc(C)c(Br)c2n1	none
COc1ccc(N(C(=O)CCl)C(C)(C(=O)Nc2c(C)cccc2C)c2ccccn2)cc1 (stereo not given)	MEX-5 binding -30
Cc1ccc(C)n1-c1ccccc1N	BCLXL inh 92, GLD-1 TGE inh 99 (no result: Keap1 Nrf2 FP, LANA DNA inh, eLon inh)
O=C(NC1CCCC1)c1cccc2c1C(=O)c1ccc(N3CCCCC3)cc1S2(=O)=O	none (no result: MEX-5 binding)
Cc1onc(-c2ccccc2)c1C(=O)NC1CC1	none (no result: MEX-5 binding, BCLXL inh, GLD-1 TGE inh)
Cc1ccc(/C=C(\C#N)C(=O)Nc2c(C)cccc2C)s1	MEX-5 binding -46
O=C(CN1CCCc2ccccc21)NC(=O)NCc1ccccc1	none
O=C1NC(=Nc2ccccc2)/C(=C/c2ccco2)S1	BCLXL inh 42
Cc1noc(C)c1S(=O)(=O)NC1CCN(Cc2ccccc2)CC1	MEX-5 binding -34, BCLXL inh 35
Cc1cccc2c3nc4ccccc4nc3n(C)c12	BCLXL inh 49.1
COc1ccc(CCNC(=O)c2c(N)no[n+]2[O-])cc1OC	LANA DNA inh 79.6
CCOCCCNC(=O)CCC(=O)NNc1nc2ccccc2c2nc(C)nn12	MEX-5 binding -39
Cc1ccccc1NC1=C/C(=N\S(=O)(=O)c2ccc(C(=O)O)cc2)c2ccccc2C1=O	none
Cc1ccc(NC(=O)CN(C)C(=O)C2CSC3(C)CCC(=O)N23)cc1 (stereo not given)	none (no result: MEX-5 binding, Keap1 Nrf2 FP, BCLXL inh, GLD-1 TGE inh, LANA DNA inh)
Cc1ccccc1Cn1ccc(NC(=O)c2cnn3c2NC(c2ccccc2)CC3C(F)(F)F)n1 (stereo not given)	eLon inh 22
O=[N+]([O-])c1cc(-c2ccc(/C=N/n3cnnc3)o2)ccc1Cl	MEX-5 binding -40
CC(=Nc1ccc(Br)cc1)c1sc2ccccc2c1O	MEX-5 binding -30
O=C(O)c1cc(-c2ccco2)nn1-c1cccc(Cl)c1	BCLXL inh 31
CC[C@@H](C)[C@H](NC(=O)C1CCN(C(=O)[C@@H](NS(=O)(=O)c2ccc(C)cc2)C(C)C)CC1)C(=O)O	none
COc1ccc(C(=O)/C=C/Nc2ccc([N+](=O)[O-])cc2C)cc1OC	MEX-5 binding -43.3
CC(C)N(C)c1ncnc2c1ncn2[C@H]1CN(Cc2cccs2)C[C@@H](CO)O1	none (no result: MEX-5 binding, Keap1 Nrf2 FP, BCLXL inh, GLD-1 TGE inh, LANA DNA inh)
